40 compounds from PubChem BioAssay AID1780 (National Center for Advancing Translational Sciences (NCATS), 2009) can be followed below.

Molecules are shown by their SMILES. Calls of active or inactive are those of the source. Calls follow the shape of the dose curve; as a rule, active = well fitted curve in the direction sought with a large enough effect; inactive = no such curve, though single readings can be large or run the other way.

The target in this assay is Pyruvate kinase PKM (Homo sapiens) (UniProt P14618). Description: Confirmation Concentration-Response Assay for Activators of Human Muscle isoform 1 Pyruvate Kinase. To be noted: purified hPK-M1, Kinase-Glo ATP luminescence, 1 h; series mostly up to 57.5 µM; activity change, positive = activation: at the top concentration. The source says: Confirmatory assay NIH Chemical Genomics Center [NCGC] Matthew G. Vander Heiden, M.D., Ph.D. [Harvard Medical School, 77 Avenue Louis Pasteur, Boston, MA 02115] NCGC Assay Overview: Human pyruvate kinase […] (hPK-M1) enzyme was supplied as a highly purified (>95% pure) preparation from Harvard Medical School and assayed for its ability to generate ATP from ADP using phosphoenolpyruvate (PEP) as a substrate. ATP generation was detected in a coupled reaction by luciferase-mediated luminescence, an ATP-dependent process. Pyruvate kinase substrates, PEP and ADP, were present in the assay at Km and approximately 10-fold below Km respectively. The enzyme was assayed at an intermediate level of activity to screen for both inhibitors and activators.
Sequence of Pyruvate kinase PKM (Homo sapiens) (P14618 whole entry, looked up, canonical isoform): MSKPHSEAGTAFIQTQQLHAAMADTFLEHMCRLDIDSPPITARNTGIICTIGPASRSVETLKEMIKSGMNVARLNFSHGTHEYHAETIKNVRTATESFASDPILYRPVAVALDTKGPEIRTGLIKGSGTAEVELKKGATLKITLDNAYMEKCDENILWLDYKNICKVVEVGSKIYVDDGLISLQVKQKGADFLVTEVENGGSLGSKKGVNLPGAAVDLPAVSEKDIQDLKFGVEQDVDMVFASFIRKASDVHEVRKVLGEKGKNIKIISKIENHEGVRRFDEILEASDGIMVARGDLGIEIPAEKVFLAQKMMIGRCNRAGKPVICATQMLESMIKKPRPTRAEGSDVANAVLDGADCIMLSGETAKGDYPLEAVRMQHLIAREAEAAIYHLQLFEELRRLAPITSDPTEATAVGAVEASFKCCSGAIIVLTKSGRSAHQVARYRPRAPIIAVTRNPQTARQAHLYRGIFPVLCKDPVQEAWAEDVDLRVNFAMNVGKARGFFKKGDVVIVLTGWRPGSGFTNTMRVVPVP
NCGC Assay Protocol Summary for M1-isoform: Three uL of substrate mix (at r.t.) in assay buffer (50 mM Imidazole pH7.2, 50 mM KCl, 7 mM MgCl2, 0.01% Tween 20, 0.05% BSA) was dispensed into white solid bottom 1,536 well microtiter plates so that the final concentrations of substrates in the assay were 0.1 mM ADP and 0.5 mM PEP. 23 nL of compound were delivered by a pin tool and 1 uL of enzyme mix (final concentration of 1 nM) in assay buffer (4 degree Celsius) was added. Plates were incubated at room temperature for 1 hour. Two uL of detection mix (Kinase-Glo, Promega; at 4 degree Celsius protected from light) was added and luminescence read by a ViewLux (Perkin Elmer) at 1 second exposure/plate. Data were normalized to the uninhibited (row 31). Additionally, a no enzyme and 5-fold enzyme control was dispensed in row 32, split equally between the two conditions.
(In Kinase-Glo more light means more ATP remaining.)
Consider `O=S(=O)(c1ccc2c(c1)OCCO2)N1CCN(S(=O)(=O)c2ccc3c(c2)OCCO3)CC1`, for which the outcome was inactive.
Regarding `Cn1c2cc(C=O)sc2c2cnn(Cc3ccccc3F)c(=O)c21`, the “activity change, positive = activation” value is -1.04% (inactive).
On the same count and under the same terms, with `COC(=O)c1cc2c(s1)c1cnn(Cc3ccccc3F)c(=O)c1n2C` the figure was -6.84% [at 28.7 µM] (inactive); with `O=S(=O)(NC1CCN(S(=O)(=O)c2c(F)cccc2F)CC1)c1ccc2c(c1)OCCO2`, 7.34% (inactive).
Still for that read-out and setting: with `CCCCCn1ncc2c3sc(C)cc3n(C)c2c1=O` the figure was 2.69% (inactive); with `Cc1nc2ccc(S(=O)(=O)N3CCN(S(=O)(=O)c4c(F)cccc4F)CC3)cc2s1`, 6.67% (inactive).
Still for that read-out and setting: under `CSc1cc2c(s1)c1cnn(Cc3ccccc3F)c(=O)c1n2C` stands -1.18% (inactive).
Regarding `CCn1c2cc(C)sc2c2cnn(Cc3ccccc3F)c(=O)c21`, the “activity change, positive = activation” value was 2.24% (inactive).
The same measure, in the same setting: under `O=S(=O)(c1ccc2c(c1)OCCO2)N1CCN(S(=O)(=O)c2c(F)cccc2F)CC1` stands 7.6% (inactive).
Take `COc1ccc(S(=O)(=O)N2CCN(S(=O)(=O)c3c(F)cccc3F)CC2)cc1`: the call was inactive.
For the compound `O=C(c1c(F)cccc1F)N1CCN(S(=O)(=O)c2ccc3c(c2)OCCO3)CC1`, the “activity change, positive = activation” value was 11.3% (inactive).
The same measure, in the same setting: under `O=S(=O)(NCCCCCCNS(=O)(=O)c1c(F)cccc1F)c1ccc2c(c1)OCCO2` stands 4.36% (inactive); under `Cc1cc2c(s1)c1cnn(Cc3ccccc3)c(=O)c1n2C`, 7.2% (inactive).
Still for that read-out and setting: with `Cn1c2cc([N+](=O)[O-])sc2c2cnn(Cc3ccccc3F)c(=O)c21` the figure was 6.32% (inactive); with `O=S(=O)(NCC1CN(S(=O)(=O)c2c(F)cccc2F)C1)c1ccc2c(c1)OCCO2`, -4.42% (inactive).
The same measure, in the same setting: with `COc1ccc(Cn2ncc3c4sc(C)cc4n(C)c3c2=O)cc1F` the figure was -3.8% (inactive).
For `Cc1cc2c(s1)c1cnn(Cc3cccc(F)c3)c(=O)c1n2C`, the “activity change, positive = activation” value was 1.98% (inactive).
On the same count and under the same terms, with `Cc1cc2c(s1)c1cnn(Cc3cccc(Cl)c3)c(=O)c1n2C` the figure was 13.6% (inactive).
On the same count and under the same terms, under `Cc1cc2c(s1)c1cnn(Cc3ccc(C(F)(F)F)cc3F)c(=O)c1n2C` stands 8.07% (inactive); under `O=S(=O)(c1ccc2c(c1)OCCCO2)N1CCN(S(=O)(=O)c2c(F)cccc2F)CC1`, 5.12% (inactive); under `Cc1cc2c(s1)c1cnn(Cc3ccc(F)cc3)c(=O)c1n2C`, -0.493% (inactive).
For the compound `Cc1cc2c(s1)c1cnn(Cc3ccc(C)c(F)c3F)c(=O)c1n2C`, the “activity change, positive = activation” value is 2.33% (inactive).
Same read-out and setting: with `O=C(c1ccc2c(c1)OCCO2)N1CCN(S(=O)(=O)c2c(F)cccc2F)CC1` the figure was 11% (inactive).
On to `O=S(=O)(c1ccc2ccccc2c1)N1CCN(S(=O)(=O)c2c(F)cccc2F)CC1`, for which the call was inactive.
The same measure, in the same setting: under `Cc1cc2[nH]c3c(=O)n(Cc4ccccc4F)ncc3c2s1` stands “inactive”.
On to `Cc1cc2c(s1)c1cnn(Cc3c(F)c(F)cc(F)c3F)c(=O)c1n2C`, for which the “activity change, positive = activation” value was 21% (inactive).
With `Cc1cc2c(s1)c1cnn(-c3ccccc3)c(=O)c1n2C`, the “activity change, positive = activation” value was -6.33% (inactive).
Same read-out and setting: under `C[C@@H]1CN(S(=O)(=O)c2ccc3c(c2)OCCO3)CCN1S(=O)(=O)c1c(F)cccc1F` stands 12% (inactive); under `Cn1c2cc(B(O)O)sc2c2cnn(Cc3ccccc3F)c(=O)c21`, -1.07% (inactive); under `Cc1cc2c(s1)c1cnn(Cc3ccccc3Cl)c(=O)c1n2C`, 0.414% (inactive).
For the compound `CN1CCOc2ccc(S(=O)(=O)N3CCN(S(=O)(=O)c4c(F)cccc4F)CC3)cc21`, the outcome was inactive.
With `CC(O)c1cc2c(s1)c1cnn(Cc3ccccc3F)c(=O)c1n2C` (stereo not given), the “activity change, positive = activation” value was 9.37% (inactive).
On the same count and under the same terms, under `O=C(CN1C(=O)N/C(=C\c2cccn2-c2cccc(C(=O)O)c2)C1=O)Nc1ccccc1F` stands 0.345% (inactive); under `Cn1c2ccsc2c2ncn(Cc3ccccc3F)c(=O)c21`, -6.76% (inactive).
On the same count and under the same terms, under `Cn1c2cc(CO)sc2c2cnn(Cc3ccccc3F)c(=O)c21` stands -7.43% (inactive); under `O=S(=O)(c1ccc(F)cc1)N1CCN(S(=O)(=O)c2ccc3c(c2)OCCO3)CC1`, 5.08% (inactive); under `O=S(=O)(c1c(F)cccc1F)C1CCN(S(=O)(=O)c2ccc3c(c2)OCCO3)CC1`, 10% (inactive).
Same read-out and setting: under `Cc1cc2c(s1)c1cnn(Cc3ccc(-c4ccccc4)cc3)c(=O)c1n2C` stands 1.85% (inactive); under `C[C@H]1CN(S(=O)(=O)c2c(F)cccc2F)CCN1S(=O)(=O)c1ccc2c(c1)OCCO2`, 7.55% (inactive).
`O=S(=O)(c1ccccc1)N1CCN(S(=O)(=O)c2ccc3c(c2)OCCO3)CC1`: the “activity change, positive = activation” value is 7.14% (inactive).
